The campaign covered roughly 5,500 compounds. About 2,000 (36%) were called active. Another 18% or so got no clear call; they are omitted. Rule as the data show it: active = normalized growth mostly below about 0.91 (no sharp cut-off); inconclusive = no clear call, values can overlap the other calls; inactive = mostly above about 0.92. Some of the results follow. Where a SMILES comes first, the peptide text is derived from it. Bridges are numbered along the chain shown (N, C = ends). [ ]: non-standard residue; d: D form. The star is where a group is joined. ξ: configuration not given here. ξDab(CH2SO3H) = NC(CCNCS(=O)(=O)O)C(=O)O; Heptanoyl(6-Me) = CC(C)CCCCC(=O)*; Dab = NCC[CH](N)C(=O)O
Experiment: chemical genetic growth profiling, strain panel (AID 1159580);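 also: tested at 20 µM; growth read once vehicle control cultures reached saturation at 30 °C; 1 = growth at the plate median or of vehicle wells; lower values mean less growth of the strain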
Conditions: growth OD

Measured: normalized growth

CCC(C)C1NC(=O)C(CCNCS(=O)(=O)O)NC(=O)C(NC(=O)C(CCNCS(=O)(=O)O)NC(=O)C(NC(=O)C(CCNCS(=O)(=O)O)NC(=O)CCCCC(C)C)C(C)O)CCNC(=O)C(C(C)O)NC(=O)C(CCNCS(=O)(=O)O)NC(=O)C(CCNCS(=O)(=O)O)NC(=O)C(C(C)CC)NC1=O (configuration not stated) ({Heptanoyl(6-Me)}-[ξDab(CH2SO3H)]T[ξDab(CH2SO3H)][Dab][ξDab(CH2SO3H)]II[ξDab(CH2SO3H)][ξDab(CH2SO3H)]T; lactam 4-C; configuration not given here)
inactive: S. cerevisiae deletion strains, locus YJR075W, strain HOC1, active compounds read low 1 | S. cerevisiae deletion strains, locus YKL009W, strain mrt4, active compounds read low 0.986 | S. cerevisiae deletion strains, locus YKL068W, active compounds read low 0.964 | S. cerevisiae deletion strains, locus YKL085W, strain MDH1 (second series), active compounds read low 0.951 | S. cerevisiae deletion strains, locus YKL085W, strain MDH1, active compounds read low 0.951 | S. cerevisiae deletion strains, locus YKL160W, strain elf1, active compounds read low 1.02 | S. cerevisiae deletion strains, locus YKL190W, strain CNB1, active compounds read low 0.969 | S. cerevisiae deletion strains, locus YKR001C, strain vps1, active compounds read low 0.972 | S. cerevisiae deletion strains, locus YKR026C, strain gcn3, active compounds read low 0.98 | S. cerevisiae deletion strains, locus YKR091W, strain srl3, active compounds read low 0.98 | S. cerevisiae deletion strains, locus YLL001W, strain dnm1, active compounds read low 0.994 | S. cerevisiae deletion strains, locus YLL026W, active compounds read low 0.997 | S. cerevisiae deletion strains, locus YLL041C, strain sdh2, active compounds read low 0.993 | S. cerevisiae deletion strains, locus YLR027C, strain aat2, active compounds read low 0.995 | S. cerevisiae deletion strains, locus YLR039C, strain RIC1, active compounds read low 0.962 | S. cerevisiae deletion strains, locus YLR058C, strain SHM2, active compounds read low 0.988 | S. cerevisiae deletion strains, locus YLR102C, strain apc9, active compounds read low 0.962 | S. cerevisiae deletion strains, locus YLR113W, strain HOG1, active compounds read low 1.1 | S. cerevisiae deletion strains, locus YLR221C, strain rsa3, active compounds read low 0.99 | S. cerevisiae deletion strains, locus YLR258W, strain gsy2, active compounds read low 0.99 | S. cerevisiae deletion strains, locus YLR262C, strain YPT6 (second series), active compounds read low 0.997 | S. cerevisiae deletion strains, locus YLR262C, strain YPT6, active compounds read low 0.992 | S. cerevisiae deletion strains, locus YLR268W, strain sec22, active compounds read low 0.978 | S. cerevisiae deletion strains, locus YLR320W, strain mms22, active compounds read low 0.96 | S. cerevisiae deletion strains, locus YLR330W, strain CHS5, active compounds read low 0.968 | S. cerevisiae deletion strains, locus YLR342W, strain FKS1 (second series), active compounds read low 1.02 | S. cerevisiae deletion strains, locus YLR342W, strain FKS1, active compounds read low 1 | S. cerevisiae deletion strains, locus YLR357W, strain rsc2, active compounds read low 0.963 | S. cerevisiae deletion strains, locus YLR370C, strain arc18, active compounds read low 0.979 | S. cerevisiae deletion strains, locus YLR371W, strain rom2, active compounds read low 0.962 | S. cerevisiae deletion strains, locus YLR384C, strain iki3, active compounds read low 0.998 | S. cerevisiae deletion strains, locus YLR418C, strain cdc73, active compounds read low 0.989 | S. cerevisiae deletion strains, locus YML016C, strain PPZ1, active compounds read low 0.978 | S. cerevisiae deletion strains, locus YML032C, strain rad52, active compounds read low 0.963 | S. cerevisiae deletion strains, locus YML120C, strain ndi1, active compounds read low 0.971 | S. cerevisiae deletion strains, locus YML124C, strain tub3, active compounds read low 0.964 | S. cerevisiae deletion strains, locus YMR058W, strain fet3, active compounds read low 0.987 | S. cerevisiae deletion strains, locus YMR078C, strain ctf18, active compounds read low 0.976 | S. cerevisiae deletion strains, locus YMR125W, strain sto1, active compounds read low 0.973 | S. cerevisiae deletion strains, locus YMR129W, active compounds read low 0.979 | S. cerevisiae deletion strains, locus YMR205C, strain PFK2, active compounds read low 0.958 | S. cerevisiae deletion strains, locus YMR223W, strain ubp8, active compounds read low 0.99 | S. cerevisiae deletion strains, locus YMR231W, strain pep5, active compounds read low 0.987 | S. cerevisiae deletion strains, locus YMR263W, strain SAP30, active compounds read low 0.985 | S. cerevisiae deletion strains, locus YMR307W, strain GAS1, active compounds read low 1.12 | S. cerevisiae deletion strains, locus YNL067W, strain RPL9B, active compounds read low 0.991 | S. cerevisiae deletion strains, locus YNL071W, strain lat1, active compounds read low 0.981 | S. cerevisiae deletion strains, locus YNL128W, strain TEP1, active compounds read low 0.971 | S. cerevisiae deletion strains, locus YNL153C, strain GIM3, active compounds read low 0.987 | S. cerevisiae deletion strains, locus YNL183C, strain NPR1, active compounds read low 0.935 | S. cerevisiae deletion strains, locus YNL209W, strain ssb2, active compounds read low 1.02 | S. cerevisiae deletion strains, locus YNL233W, strain BNI4, active compounds read low 0.996 | S. cerevisiae deletion strains, locus YNL248C, strain rpa49, active compounds read low 1.02 | S. cerevisiae deletion strains, locus YNL250W, strain rad50, active compounds read low 0.95 | S. cerevisiae deletion strains, locus YNL271C, strain bni1, active compounds read low 0.963 | S. cerevisiae deletion strains, locus YNL298W, strain CLA4, active compounds read low 0.974 | S. cerevisiae deletion strains, locus YNL307C, strain MCK1, active compounds read low 0.982 | S. cerevisiae deletion strains, locus YNL322C, strain KRE1 (second series), active compounds read low 0.983 | S. cerevisiae deletion strains, locus YNL322C, strain KRE1, active compounds read low 0.972 | S. cerevisiae deletion strains, locus YNR049C, strain mso1, active compounds read low 0.994 | S. cerevisiae deletion strains, locus YNR052C, strain pop2, active compounds read low 0.968 | S. cerevisiae deletion strains, locus YOL006C, strain TOP1, active compounds read low 1.02 | S. cerevisiae deletion strains, locus YOL012C, strain htz1 0.945 | S. cerevisiae deletion strains, locus YOL147C, strain pex11, active compounds read low 0.982 | S. cerevisiae deletion strains, locus YOR001W, strain rrp6, active compounds read low 0.961 | S. cerevisiae deletion strains, locus YOR061W, strain CKA2, active compounds read low 0.978 | S. cerevisiae deletion strains, locus YOR069W, strain VPS5, active compounds read low 0.983 | S. cerevisiae deletion strains, locus YOR070C, strain gyp1, active compounds read low 0.996 | S. cerevisiae deletion strains, locus YOR080W, strain dia2, active compounds read low 0.984 | S. cerevisiae deletion strains, locus YOR083W, strain WHI5, active compounds read low 0.987 | S. cerevisiae deletion strains, locus YOR106W, strain vam3, active compounds read low 1.03 | S. cerevisiae deletion strains, locus YOR136W, strain idh2, active compounds read low 0.966 | S. cerevisiae deletion strains, locus YOR144C, strain elg1, active compounds read low 0.962 | S. cerevisiae deletion strains, locus YOR184W, strain ser1, active compounds read low 1.01 | S. cerevisiae deletion strains, locus YOR231W, strain MKK1, active compounds read low 0.998 | S. cerevisiae deletion strains, locus YOR265W, strain rbl2, active compounds read low 0.998 | S. cerevisiae deletion strains, locus YOR270C, strain vph1, active compounds read low 0.834 | S. cerevisiae deletion strains, locus YOR290C, strain snf2, active compounds read low 1.01 | S. cerevisiae deletion strains, locus YOR316C, strain cot1, active compounds read low 0.947 | S. cerevisiae deletion strains, locus YPL051W, strain arl3, active compounds read low 1 | S. cerevisiae deletion strains, locus YPL055C, strain LGE1, active compounds read low 0.991 | S. cerevisiae deletion strains, locus YPL078C, strain atp4, active compounds read low 0.998 | S. cerevisiae deletion strains, locus YPL106C, strain sse1, active compounds read low 0.941 | S. cerevisiae deletion strains, locus YPL240C, strain hsp82, active compounds read low 0.988 | S. cerevisiae deletion strains, locus YPL241C, strain CIN2, active compounds read low 0.974 | S. cerevisiae deletion strains, locus YPL256C, strain CLN2, active compounds read low 1.06 | S. cerevisiae deletion strains, locus YPR119W, strain clb2, active compounds read low 0.955 | S. cerevisiae deletion strains, locus YPR141C, strain kar3, active compounds read low 0.937 | S. cerevisiae deletion strains, locus YPR163C, strain tif3, active compounds read low 0.971 | S. cerevisiae deletion strains, locus YPR167C, strain met16, active compounds read low 0.945 | S. cerevisiae deletion strains, strain wtn01, active compounds read low 0.973 | S. cerevisiae strains, strain wild type, active compounds read low 0.98

From PubChem BioAssay AID1159580 (chemical genetic matrix, 2015)
